Assay [1] has as its target Protein kinase C eta type (Homo sapiens) (UniProt P24723). The conditions noted are these: at 1 µM.
Assay [2] shares this target. The conditions noted are these: at 10 µM.
For assay [3], the target named is Protein kinase C theta type (Homo sapiens) (UniProt Q04759). As to conditions: at 1 µM; call rule not given here.
Assay [4] has the same target. The conditions noted are these: at 10 µM.
The target in assay [5] is T1, Protein kinase C iota type (Homo sapiens) (UniProt P41743).
T1 sequence (whole entry): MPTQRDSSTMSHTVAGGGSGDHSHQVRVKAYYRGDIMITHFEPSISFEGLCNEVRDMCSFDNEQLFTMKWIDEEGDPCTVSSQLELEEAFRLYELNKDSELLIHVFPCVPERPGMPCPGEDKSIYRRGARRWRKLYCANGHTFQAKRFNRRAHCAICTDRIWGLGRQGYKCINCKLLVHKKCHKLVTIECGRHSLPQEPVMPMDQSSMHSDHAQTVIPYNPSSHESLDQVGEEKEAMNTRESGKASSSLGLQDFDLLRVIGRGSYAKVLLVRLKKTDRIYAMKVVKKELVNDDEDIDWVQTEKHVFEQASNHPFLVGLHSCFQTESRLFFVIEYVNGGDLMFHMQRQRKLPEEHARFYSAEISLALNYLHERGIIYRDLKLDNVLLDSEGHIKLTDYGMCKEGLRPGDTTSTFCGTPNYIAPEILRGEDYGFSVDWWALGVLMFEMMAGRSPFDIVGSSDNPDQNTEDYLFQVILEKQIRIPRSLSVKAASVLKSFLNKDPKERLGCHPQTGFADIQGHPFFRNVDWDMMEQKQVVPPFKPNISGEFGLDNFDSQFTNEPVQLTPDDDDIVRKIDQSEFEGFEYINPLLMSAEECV
As to conditions: at 1 µM.

The target in assay [6] is T1, Protein kinase C iota type (Homo sapiens). As to conditions: at 10 µM.
For assay [7], the target named is T2, Serine/threonine-protein kinase D1 (Homo sapiens) (UniProt Q15139).
T2 sequence (whole entry): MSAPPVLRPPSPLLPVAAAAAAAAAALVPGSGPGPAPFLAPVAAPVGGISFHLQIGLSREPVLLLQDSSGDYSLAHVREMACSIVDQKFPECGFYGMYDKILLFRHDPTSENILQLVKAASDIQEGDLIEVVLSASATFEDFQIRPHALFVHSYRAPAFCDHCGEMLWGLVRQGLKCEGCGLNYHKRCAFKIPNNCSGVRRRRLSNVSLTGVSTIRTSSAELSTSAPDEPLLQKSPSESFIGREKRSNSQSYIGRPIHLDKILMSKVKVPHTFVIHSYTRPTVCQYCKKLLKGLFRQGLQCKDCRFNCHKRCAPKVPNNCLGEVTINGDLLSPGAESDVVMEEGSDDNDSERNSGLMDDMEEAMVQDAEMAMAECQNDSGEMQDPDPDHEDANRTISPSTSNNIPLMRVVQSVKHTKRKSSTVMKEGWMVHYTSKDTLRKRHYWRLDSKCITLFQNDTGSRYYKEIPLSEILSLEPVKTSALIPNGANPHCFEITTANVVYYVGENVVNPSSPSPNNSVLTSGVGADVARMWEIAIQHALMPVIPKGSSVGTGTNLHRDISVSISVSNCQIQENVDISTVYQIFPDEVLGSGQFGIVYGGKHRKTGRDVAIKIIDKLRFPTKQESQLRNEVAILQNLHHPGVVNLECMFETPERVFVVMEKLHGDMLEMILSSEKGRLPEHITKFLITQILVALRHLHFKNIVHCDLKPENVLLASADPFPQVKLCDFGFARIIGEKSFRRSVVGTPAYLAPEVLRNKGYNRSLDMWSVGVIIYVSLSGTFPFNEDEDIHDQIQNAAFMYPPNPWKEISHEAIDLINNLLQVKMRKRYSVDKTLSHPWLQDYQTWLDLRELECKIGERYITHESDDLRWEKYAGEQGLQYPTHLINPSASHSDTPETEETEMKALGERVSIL
As to conditions: at 1 µM.

Assay [8] concerns the target T2, Serine/threonine-protein kinase D1 (Homo sapiens). The conditions noted are these: at 10 µM.
Assay [9] concerns the target T3, Serine/threonine-protein kinase D2 (Homo sapiens) (UniProt Q9BZL6).
T3 sequence (whole entry): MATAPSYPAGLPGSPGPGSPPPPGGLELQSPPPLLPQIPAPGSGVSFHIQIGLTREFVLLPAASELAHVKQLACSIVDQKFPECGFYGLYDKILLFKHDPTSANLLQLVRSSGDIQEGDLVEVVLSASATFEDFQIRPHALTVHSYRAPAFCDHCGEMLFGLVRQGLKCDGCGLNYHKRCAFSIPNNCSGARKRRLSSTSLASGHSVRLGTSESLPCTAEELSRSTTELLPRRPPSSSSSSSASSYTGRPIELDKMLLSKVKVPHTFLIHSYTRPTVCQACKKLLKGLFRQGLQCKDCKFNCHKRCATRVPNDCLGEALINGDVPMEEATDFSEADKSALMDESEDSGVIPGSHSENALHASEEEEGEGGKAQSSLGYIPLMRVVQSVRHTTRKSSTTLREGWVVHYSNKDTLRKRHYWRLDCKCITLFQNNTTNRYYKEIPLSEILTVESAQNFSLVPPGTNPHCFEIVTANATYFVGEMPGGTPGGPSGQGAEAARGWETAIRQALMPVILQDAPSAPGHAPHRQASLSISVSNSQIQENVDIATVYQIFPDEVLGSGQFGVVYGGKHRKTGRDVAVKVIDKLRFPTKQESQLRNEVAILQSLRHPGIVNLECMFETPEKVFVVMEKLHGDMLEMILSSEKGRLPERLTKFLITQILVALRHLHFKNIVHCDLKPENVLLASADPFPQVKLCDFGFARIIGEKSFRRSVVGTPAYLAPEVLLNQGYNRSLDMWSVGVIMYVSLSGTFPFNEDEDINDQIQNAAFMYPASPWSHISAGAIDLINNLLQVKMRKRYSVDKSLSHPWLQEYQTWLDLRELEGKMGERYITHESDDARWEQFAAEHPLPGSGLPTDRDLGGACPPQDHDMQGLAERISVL
The conditions noted are these: at 1 µM.

The target in assay [10] is T3, Serine/threonine-protein kinase D2 (Homo sapiens). The conditions noted are these: at 10 µM.

Sequence of Protein kinase C eta type (Homo sapiens) (P24723 whole entry): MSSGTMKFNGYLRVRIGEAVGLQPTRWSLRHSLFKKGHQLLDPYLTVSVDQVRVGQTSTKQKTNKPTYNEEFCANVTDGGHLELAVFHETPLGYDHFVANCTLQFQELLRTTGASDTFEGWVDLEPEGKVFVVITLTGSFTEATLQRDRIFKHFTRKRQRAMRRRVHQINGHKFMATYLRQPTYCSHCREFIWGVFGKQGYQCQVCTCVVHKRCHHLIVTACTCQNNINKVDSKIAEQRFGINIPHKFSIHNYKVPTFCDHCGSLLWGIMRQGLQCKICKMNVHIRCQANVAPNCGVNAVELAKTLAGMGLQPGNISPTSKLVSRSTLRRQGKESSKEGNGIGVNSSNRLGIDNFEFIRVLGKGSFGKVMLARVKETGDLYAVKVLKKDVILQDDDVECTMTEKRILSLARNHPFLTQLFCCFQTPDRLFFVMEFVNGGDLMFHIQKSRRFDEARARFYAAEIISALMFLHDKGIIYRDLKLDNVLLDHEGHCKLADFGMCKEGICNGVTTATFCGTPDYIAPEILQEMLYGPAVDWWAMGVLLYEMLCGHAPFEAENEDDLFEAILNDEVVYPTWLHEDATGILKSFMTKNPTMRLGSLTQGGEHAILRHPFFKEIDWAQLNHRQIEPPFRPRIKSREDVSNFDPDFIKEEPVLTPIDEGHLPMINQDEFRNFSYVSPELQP
Sequence of Protein kinase C theta type (Homo sapiens) (Q04759 whole entry, looked up): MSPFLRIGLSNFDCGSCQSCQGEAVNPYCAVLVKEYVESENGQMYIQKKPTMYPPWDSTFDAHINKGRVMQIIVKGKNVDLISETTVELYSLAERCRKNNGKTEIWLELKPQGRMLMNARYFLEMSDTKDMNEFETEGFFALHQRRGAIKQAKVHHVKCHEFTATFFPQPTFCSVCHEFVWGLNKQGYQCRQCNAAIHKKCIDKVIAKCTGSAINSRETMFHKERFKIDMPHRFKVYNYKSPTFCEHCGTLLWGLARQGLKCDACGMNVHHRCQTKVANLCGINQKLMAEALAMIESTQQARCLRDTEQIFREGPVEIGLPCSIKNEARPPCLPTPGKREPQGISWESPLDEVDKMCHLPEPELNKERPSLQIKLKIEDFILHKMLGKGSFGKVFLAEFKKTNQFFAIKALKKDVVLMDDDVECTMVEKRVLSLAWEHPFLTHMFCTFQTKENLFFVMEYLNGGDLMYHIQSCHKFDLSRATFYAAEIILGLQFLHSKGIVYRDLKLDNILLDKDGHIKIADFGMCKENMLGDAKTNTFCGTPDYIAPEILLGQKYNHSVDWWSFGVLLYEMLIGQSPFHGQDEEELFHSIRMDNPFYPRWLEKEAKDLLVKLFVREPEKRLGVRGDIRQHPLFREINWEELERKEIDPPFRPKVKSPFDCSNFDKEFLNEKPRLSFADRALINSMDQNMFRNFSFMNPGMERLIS

Regarding `COc1cccc(-c2cc(=O)c3ccccc3o2)c1N`, the residual activity (as a rule, the signal under treatment as a percentage of the control signal) was 101% in [1]; 94% in assay [2]; 92% in [3]; 97% in [4]; 114% (inactive) in assay [5]; 108% in assay [6]. For the same compound, the residual activity stood at 85% in assay [7], 95% in assay [8], 110% in [9] and 97% in assay [10].

Consider `O=C1NC(=O)/C(=C/c2ccc3c(c2)OC(F)(F)O3)S1`, for which the residual activity in assay [1] was 120%; in assay [2], 89%; in [3], 109%; in [4], 100%; in assay [5], 90% (inactive); in assay [6], 80%. The residual activity in assay [7] turned out to be 105%; in assay [8], 77%; in assay [9], 107%; in assay [10], 99%.

For the compound `CC#CC(=O)Nc1cc2c(Nc3ccc(F)c(Cl)c3)ncnc2cn1`, the residual activity in assay [1] is 90%; in assay [2], 84%; in [3], 96%; in assay [4], 96%; in assay [5], 87% (inactive); in assay [6] it was 106%. For the same compound, the residual activity came to 89% in [7], 84% in [8], 105% in [9] and 114% in assay [10].

Consider `COc1ccc(C(=O)Nc2sc3c(c2C(N)=O)CCCC3)cc1OC`, for which the residual activity was 98% in assay [1]; 77% in [2]; 89% in [3]; 84% in [4]; 89% (inactive) in [5]; 107% in assay [6]. For the same compound, the residual activity was 89% in [7], 96% in assay [8], 103% in [9] and 108% in [10].

`Cc1cc(Nc2nc(-c3ccccc3)nc3ccccc23)n[nH]1`: the residual activity in assay [3] is 64%; in assay [4] it was 26%; in [5], 112% (inactive); in assay [6], 107%; in assay [9] it was 110%; in assay [10], 104%.

In the case of `COc1ccc(S(=O)(=O)N(CCO)c2ccccc2CN(C)C/C=C/c2ccc(Cl)cc2)cc1`, the residual activity in [1] is 78%; in assay [2], 89%; in assay [3] it was 89%; in assay [4], 93%; in assay [5], 117% (inactive); in [6], 110%. Moreover, the residual activity in assay [7] is 83%; in assay [8] it was 77%; in [9], 102%; in assay [10] it was 99%.

Consider `Nc1ccc2ncnc(NCCc3ccc(Oc4ccccc4)cc3)c2c1`, for which the residual activity was 102% in [1]; 90% in [2]; 108% in [3]; 105% in assay [4]; 113% (inactive) in assay [5]; 111% in assay [6]. Further, the residual activity was 91% in assay [7], 82% in [8], 107% in assay [9] and 102% in assay [10].

For `Cc1cccc(-c2[nH]c(C(C)(C)C)nc2-c2ccc3c(c2)OCO3)n1`, the residual activity was 84% in [1]; 80% in [2]; 96% in [3]; 95% in [4]; 85% (inactive) in assay [5]; 76% in assay [6]. The residual activity came out at 72% in assay [8], 103% in assay [9] and 106% in [10].

As to `O=C1Nc2ccccc2/C1=C1/Nc2ccccc2/C1=N\OCCC(O)CO` (stereo not given), the residual activity in [3] is 66%; in [4], 29%; in assay [5] it was 113% (inactive); in assay [7] it was 73%; in assay [8], 32%; in assay [9] it was 101%. In addition, in assay [10], the residual activity was found to be 76%.

For `O=C1Nc2ccc(Br)cc2/C1=C\c1cc2c([nH]1)CCCC2`, the residual activity was 102% in assay [1]; 73% in assay [2]; 100% in assay [3]; 99% in [4]; 84% (inactive) in assay [5]; 78% in [6]. For the same compound, in [10], the residual activity was determined as 106%.

Take `COc1cc2ncnc(Nc3ccc(O)c(Br)c3)c2cc1OC`: the residual activity in assay [1] is 94%; in assay [2], 69%; in assay [3] it was 83%; in assay [4], 81%; in assay [5], 88% (inactive); in [6] it was 106%. Also, the residual activity in assay [7] was found to be 47%; in [8] it was 16%; in assay [9], 93%; in assay [10] it was 79%.

As to `COc1cc2ncnc(Nc3ccc(NC(=O)c4ccccc4)cc3)c2cc1OC`, the residual activity in assay [1] is 137%; in assay [2], 95%; in assay [4], 101%; in assay [5], 101% (inactive); in assay [6] it was 66%; in assay [8], 88%. Also, the residual activity in assay [9] is 100%; in assay [10], 106%.

With `c1ccc(-c2n[nH]c3c2oc2ccccc23)cc1`, the residual activity in assay [1] is 91%; in assay [2] it was 85%; in assay [3], 98%; in assay [4], 96%; in assay [5], 90% (inactive); in assay [6], 79%. Further, the residual activity in assay [8] came to 72%.

In the case of `N#CC(C#N)=C(N)/C(C#N)=C/c1ccc(O)cc1`, the residual activity in [1] is 118%; in [2], 81%; in [5] it was 81% (inactive); in assay [6], 75%; in assay [7], 93%.

In the case of `CN(C)CCCn1cc(C2=C(c3c[nH]c4ccccc34)C(=O)NC2=O)c2ccccc21`, the residual activity in assay [5] is 74% (inactive); in [6], 47%; in assay [7] it was 108%; in assay [8], 43%; in [10] it was 82%.

Regarding `Nc1cccc(-c2cc3c(Oc4cccc(O)c4)ncnc3[nH]2)c1`, the residual activity was found to be 83% in assay [1]; 64% in assay [2]; 88% in assay [3]; 57% in assay [4]; 99% in assay [6]; 80% in [7]. Moreover, the residual activity came out at 51% in assay [8], 99% in [9] and 54% in assay [10].

For the compound `Cc1cc2ncc(-c3ccccc3)nc2cc1C`, the residual activity in assay [1] was 107%; in [2], 84%; in assay [3], 110%; in assay [4], 102%; in assay [5] it was 83% (inactive); in assay [6], 78%. The residual activity was 104% in assay [9] and 110% in assay [10].

Turning to `Nc1nc(Nc2ccc(S(N)(=O)=O)cc2)nn1C(=S)Nc1c(F)cccc1F`, the residual activity is 30% in [1]; 4% in [2]; 10% in assay [3]; 2% in assay [4]; 80% in assay [6]; 2% in assay [7]. For the same compound, the residual activity was 4% in assay [8], 45% in [9] and 6% in assay [10].

On to `COc1cc2ncnc(Nc3ccc(Oc4ccccc4)cc3)c2cc1OC`, for which the residual activity is 98% in assay [1]; 83% in assay [2]; 108% in assay [3]; 112% in assay [4]; 90% (inactive) in assay [5]; 76% in assay [6]. In addition, the residual activity is 95% in [7], 103% in assay [8], 106% in assay [9] and 106% in assay [10].

These data come from ChEMBL document CHEMBL2218924, “A broad activity screen in support of a chemogenomic map for kinase signalling research and drug discovery” (Biochem J, 2013).
